Data published in PubChem BioAssay (NCI).
About 83,000 compounds went through this panel and 20% of them were active in at least one assay; those are over-represented in the sample as a whole.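 Interpretation: 100, growth as untreated; towards 0, rising growth inhibition; 0, no net growth; 0 to -100, cell death. Compounds scoring below 10 were considered active.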 Unmarked numbers belong to inactive results. The source made the active and inactive calls.

What was measured:
Assay in all cases: NCI-60 one-dose screen, 48 h (100 = growth as untreated, 0 = no growth, -100 = all killed)
Settings in all cases: 10 µM unless noted
HCT-15 colon = tested on: HCT-15 colon
HT29 colon = tested on: HT29 colon
SNB-75 CNS = tested on: SNB-75 CNS
SNB-19 CNS = tested on: SNB-19 CNS
U251 CNS = tested on: U251 CNS
PC-3 prostate = tested on: PC-3 prostate
SK-MEL-5 melanoma = tested on: SK-MEL-5 melanoma
LOX IMVI melanoma = tested on: LOX IMVI melanoma
SK-MEL-28 melanoma = tested on: SK-MEL-28 melanoma
SK-MEL-2 melanoma = tested on: SK-MEL-2 melanoma
EKVX NSCLC = tested on: EKVX NSCLC
SN12C renal = tested on: SN12C renal
UO-31 renal = tested on: UO-31 renal
TK-10 renal = tested on: TK-10 renal
ACHN renal = tested on: ACHN renal
A498 renal = tested on: A498 renal
MOLT-4 leukemia = tested on: MOLT-4 leukemia
CAKI-1 renal = tested on: CAKI-1 renal
CCRF-CEM leukemia = tested on: CCRF-CEM leukemia

| SMILES | growth (HCT-15 colon) | growth (HT29 colon) | growth (SNB-75 CNS) | growth (SNB-19 CNS) | growth (U251 CNS) | growth (PC-3 prostate) | growth (SK-MEL-5 melanoma) | growth (LOX IMVI melanoma) | growth (SK-MEL-28 melanoma) | growth (SK-MEL-2 melanoma) | growth (EKVX NSCLC) [%] | growth (SN12C renal) | growth (UO-31 renal) | growth (TK-10 renal) | growth (ACHN renal) | growth (A498 renal) [%] | growth (MOLT-4 leukemia) | growth (CAKI-1 renal) | growth (CCRF-CEM leukemia) |
| --- | --- | --- | --- | --- | --- | --- | --- | --- | --- | --- | --- | --- | --- | --- | --- | --- | --- | --- | --- |
| Cn1cc(-c2csc(-c3cn(CCN)c4ccccc34)n2)c2cccnc21 | 46.6% | 30.3% | 46.8% | 65.3% | -75% (active) | 46.7% | 23.7% | 45.3% | 73% | 61% | 50.4 | 54.1% | 33.2% | 92.9% | 56.6% | 74.9 | 10.1% |  |  |
| CC(=O)OCCCCCCn1c2ccccc2c2c3c(c4c5ccccc5n(C)c4c21)C(=O)N(O)C3=O | 69.5% | 23.7% | 101% | 77.5% | 58.4% | 52.9% | 41.7% | 5.8% (active) |  | 84.6% | 98.6 | 70% | 50% | 80.6% | 74.9% | 52.9 | 10.9% | 4.21% (active) | 34.3% |
| Clc1ccc2c(NCCNc3nc(-c4ccccc4)cc(-c4ccccc4)n3)ccnc2c1 | -74.2% (active) | -54.3% (active) | -72.2% (active) | -51.7% (active) | -90.6% (active) | -88.5% (active) | -93.4% (active) | -76.7% (active) | -90.7% (active) | -10.9% (active) | 18.6 | -74.4% (active) | -94.3% (active) | -8.38% (active) | -97.2% (active) | 93 | -32.2% (active) |  |  |
| Cc1cc(Cl)nc(N(CCCNc2ccnc3cc(Cl)ccc23)Cc2ccco2)n1 | 18.3% | 8.64% (active) | 59.6% | 31.5% | 26.9% | 5.4% (active) | -82.6% (active) | 10.7% | 16.1% | 39.4% | 24.1 | 26.6% | 10.9% | 41.7% | 28.4% | 38.1 | -1.04% (active) |  |  |
| CC/C(=N/NC(N)=O)c1ccccc1 | 91.2% | 104% | 98% | 108% | 102% | 102% | 102% | 99% | 101% | 115% | 91.5 |  | 86.4% | 105% | 108% | 105 | 98% | 94.7% | 94.2% |
| Cc1cccc(C)c1NCc1nc(-c2ccccc2)n[nH]1 | 101% | 103% | 89.7% | 94.7% | 101% | 100% | 102% | 97.9% | 96.8% | 101% | 95 | 105% |  | 101% | 96.8% | 100 | 98% |  | 110% |
| COc1ccc2c(c1)c(-c1nc(-c3c[nH]c4ncccc34)cs1)cn2CCCN1CCCCC1 | -5.93% (active) | -51.8% (active) | 46.9% | 43.9% | -17.7% (active) | 28.5% | -87.6% (active) | -75.6% (active) | -74.9% (active) | 73.6% | 51.2 | 58% |  | 77.5% | 22.3% |  | -18.9% (active) |  | -0.15% (active) |
| COc1ccc(-c2nc(SCC(=O)Nc3ccc(C(C)=O)cc3)[nH]c(=O)c2C#N)cc1 | 103% | 101% | 88.3% | 96.5% | 89.4% | 88% | 100% | 96.2% | 101% | 104% | 102 | 94.5% | 105% |  | 101% | 98.1 | 103% | 96.2% | 109% |
| Cn1cc(-c2csc(-c3cn(CCCN4CCCCC4)c4ccccc34)n2)c2cccnc21 | -78.2% (active) | -87.7% (active) | 49.3% | -65.6% (active) | -90.5% (active) | -55.7% (active) | -98.5% (active) | -71.9% (active) | -82.6% (active) | 101% | 70.8 | -70.9% (active) | -90.2% (active) |  | -97.4% (active) | 82.6 | -50.5% (active) |  | -27.9% (active) |
